High-throughput results (PubChem)
In the library only some 11% were active in any assay of this set; here they are far more common.
Ins promoter up: MIN6 insulin promoter up-regulation; MIN6 insulin promoter-GFP reporter, high-content imaging; stronger effect = higher value; z-score at 5 µM; 190,000 compounds, 0.3% hits;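 active = z-score above 3 at 5 µM with at least 500 cells counted in the well; inconclusive = wells under 500 cells, flagged as cytotoxic or low count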
Autophagy mod: autophagy modulation, high-content screen; MEF GFP-LC3 puncta imaging; test concentration mostly 10 µM; calls only at 10 µM (by protocol); 190,000 compounds, 0.98% hits; AID 463193;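 active = percentage of spot-positive cells more than 3 SD above its plate mean, without a fluorescence outlier flag or 80% toxicity; inconclusive = no clear call, values can overlap the other calls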;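 note: spot-positive cell cutoff set from DMSO-treated cells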
Lmaj promast: inhibitors of Leishmania major promastigote growth | Leishmania major promastigotes, resazurin fluorescence viability | inhibition, % at 10 µM | 200,000 compounds, 9% hits | AID 1063; in the data active = inhibition above about 50%;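 note: promastigotes grown with compound for 44 hours at 28 °C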
WT yeast gro inh: growth inhibition of WT yeast, mitochondrial fusion screen; 190,000 compounds, 2.1% hits; mitochondrial fusion phenotypic screen, WT strain; inhibition, % at 10 µM; in the data active = inhibition above about 58%; tested in S. cerevisiae
INS promoter inh: TRM-6 insulin promoter activity inhibition | TRM-6 cells (human fetal islet line), insulin promoter-eGFP reporter, imaging; reporter expression induced with tamoxifen | inhibition, % at 2 µM | 130,000 compounds, 0.9% hits;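 active = inhibition above the mean plus 3 SD, with well images judged a real hit on visual review, cut at about 60% in these data, passing the limit was not always enough; inconclusive = inhibition over the cutoff but images rejected on review; inactive = inhibition not above the cutoff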
* hit, by the source's call; i = inactive; ? = inconclusive; nt = not tested or not shown; + = active, no number.

SMILES	Ins promoter up	Autophagy mod	Lmaj promast	WT yeast gro inh	INS promoter inh
Cc1cc(C)cc(NC(=O)N2CCN(S(C)(=O)=O)CC2)c1	0.01	i	0	10	35
CN1CCCN(Cc2ccccc2C(F)(F)F)CC1	-0.13	i	3	3	41
CC(C)CNC(=S)NC1CC2CCCC(C1)N2Cc1cccs1 (stereo not given)	1.3	i	94*	17	nt
COc1ccc2c(C)cc(SCC(=O)Nc3ccc(Cl)cn3)nc2c1	0.52	i	59*	-4	-7
O=C(NCCC1=CCCCC1)C(=O)NCc1ccncc1	0.36	i	-2	-11	-28
COc1ccc(C2(CNC(=O)C(=O)Nc3ccc(C)cc3)CCOCC2)cc1	nt	i	41	1	-24
Oc1cccc(Nc2nc(NCC3CCCO3)c3ccccc3n2)c1 (stereo not given)	nt	i	100*	-2	-26
O=C(Nc1ccc(N2CCCC2)cc1)c1ccccc1F	nt	i	100*	14	-36
Cc1ccc(-n2nnc3c(SCC(=O)NCC4CCCO4)ncnc32)cc1 (stereo not given)	nt	i	86*	23	-18
C/C(=C\c1ccccc1)CN(C)CCN(C)C	-0.4	i	97*	-12	nt
O=C(NCc1ccco1)c1ccc2c(=O)n(Cc3ccco3)c(SCC(=O)N3CCCC3)nc2c1	-0.8	i	24	-1	61
Cc1c2c(n3c(nc4ccccc43)c1C#N)N(Cc1cccnc1)CC2	nt	i	0	nt	33
CCOC(=O)c1c(C)[nH]c(C2=NNC(=Nc3ccccc3)SC2)c1C	-0.59	i	-10	65*	nt
CCn1c(COc2cccc3cccnc23)nnc1SC(F)F	0.72	i	83*	1	nt
CCOC(=O)c1c(C)[nH]c(C(=O)OCC(=O)Nc2cc(C)ccc2OC)c1C	-0.91	+	1	-6	-12
CN(C(=O)CCn1c(=S)oc2ccccc21)c1ccc(F)cc1	-0.41	i	-1	15	-14
CN(C(=O)Cc1c[nH]c2ccccc12)C(C(=O)Nc1ccc2c(c1)OCO2)c1ccccc1 (stereo not given)	-1.2	i	61*	2	20
NC(=S)N/N=C\c1ccc(-c2cccc(Cl)c2Cl)o1	0.98	i	100*	31	1
Cc1noc(C)c1S(=O)(=O)N(CC(=O)N1CCCCCC1)c1ccc(C(C)C)cc1	0.5	i	63*	10	nt
CC(=O)Nc1ccc(Br)cc1C(=O)C(=O)O	0.3	i	-9	8	nt
O=S(=O)(c1ccc(-c2csc(Nc3ccc(Br)cc3)n2)cc1)N1CCCC1	-0.88	i	-3	11	27
CCN(C(=O)C(C)Cl)c1ccccc1 (stereo not given)	0.32	i	-6	-25	12
O=Cc1cc2ccccc2nc1SCc1ccc(Cl)c(Cl)c1	?	i	95*	19	9
CCC(=O)N1CCN(c2cc(C)ccc2C)CC1	0.59	i	-3	-4	-7
CSc1ccccc1NC(=O)CN(C)Cc1cc(=O)n2ccsc2n1	0.03	i	1	-9	19
SMILES	Ins promoter up	Autophagy mod	Lmaj promast	WT yeast gro inh	INS promoter inh
CC1(c2ccccc2)CC(C)(C)N2C(=O)/C(=C3\SC(=S)NC3=O)c3cccc1c32 (stereo not given)	-0.34	i	9	61*	31
O=C1C(c2ccc(F)cc2)N(C2CCCCC2)C(=O)CN1C1CCCC1 (stereo not given)	-0.53	i	4	4	18
Clc1nc(Cl)nc(N(c2ccccc2)c2ccccc2)n1	-0.29	i	-7	-14	10
CCOC(=O)N1CCC(N2CCN(Cc3ccc(F)c(F)c3)C(CCO)C2)CC1 (stereo not given)	-0.02	i	84*	2	22
CCOC(=O)c1c([N+](=O)[O-])c(C)[nH]c(=O)c1C#N	-0.01	nt	nt	nt	nt
CC(/C=N/Nc1nnc2c(n1)[nH]c1ccccc12)=C\c1ccco1	nt	i	-3	3	nt
Cc1cc(Cl)ccc1OCC(=O)NCCCN1CCOCC1	0.19	i	92*	6	0
Cc1ccc(Cn2c(-n3nc(C)cc3C)nc3c2c(=O)[nH]c(=O)n3C)cc1	1.2	i	9	2	0
O=C1/C(=C\c2ccc(O)c(O)c2)C(c2ccccc2)=NN1c1ccccc1	1.4	i	99*	6	11
Cc1ccccc1C(C(=O)NC1CCCCC1)N(C(=O)c1ccccn1)c1cccnc1 (stereo not given)	-0.63	i	-2	-26	nt
CCOC(=O)c1c(C)[nH]c(C(=O)OCC(=O)Nc2cc(Cl)ccc2OC)c1C	-2.3	i	3	85*	46
CCC(=O)NC1CCN(C(=S)NC)CC1	0.04	i	-10	-1	-40
O=S(=O)(NC1CC1)c1ccc(S(=O)(=O)N(Cc2ccccn2)C2CC2)cc1	-0.09	nt	nt	nt	nt
FC(F)(F)c1ccccc1NC(=S)N1CCN(Cc2ccc3c(c2)OCO3)CC1	0.52	i	48	23	nt
CCN(CC)c1nc2ccccc2[nH]1	-0.32	i	7	-4	72*
Cc1ccc(C(=O)N/C(=C/c2ccco2)C(=O)OCN2C(=O)c3ccccc3C2=O)cc1	0.1	i	61*	-4	-14
O=C(O)C1=C[C@@H](c2ccc(Br)cc2)C[C@@H](OCc2ccc(CO)cc2)O1	-0.97	i	-12	-27	nt
Cc1ccc(C2CC(C(F)(F)F)n3ncc(C(=O)NCc4ccco4)c3N2)cc1 (stereo not given)	-0.68	i	5	-1	-9
O=S(=O)(Nc1nc2ccccc2nc1N1CCc2ccccc2C1)c1ccc(Cl)cc1	-0.05	i	57*	15	26
Cc1c(OCc2ccccc2)cccc1OCc1ccccc1	?	i	-1	66*	-36
CCCNC(=O)OCC12CC3CC(CC(C3)C1)C2	-0.12	i	9	11	nt
CC(Sc1ccccc1)C(=O)NN=C1CCCCCCC1 (stereo not given)	0.26	i	3	-6	nt
CCOc1cc(CNn2cn[nH]c2=S)cc(Cl)c1OCc1ccccc1F	-0.37	i	6	69*	nt
CCN(CC)CCn1c(SCC(=O)NCCC2=CCCCC2)nc2c(sc3ccccc32)c1=O	-0.82	i	68*	32	-27
O=[N+]([O-])c1ccc(C2=NN(CCO)C(=Nc3ccc(OC(F)(F)F)cc3)SC2)cc1	-0.35	nt	nt	nt	nt
SMILES	Ins promoter up	Autophagy mod	Lmaj promast	WT yeast gro inh	INS promoter inh
O=C1/C(=C/c2ccccc2O)SC(=S)N1Cc1cccnc1	0.08	i	88*	10	45
Cc1ccc(NC2=C(Cl)C(=O)c3ccccc3C2=O)cc1	?	i	9	15	35
Fc1ccc(CSc2nnc(-c3ccncc3)o2)cc1	-0.88	i	0	10	nt
COc1ccccc1Nc1nc(N)nc(CN2CCc3ccccc3C2)n1	-0.86	i	100*	-3	-27
COCCCNCCOCCOc1ccc(C)cc1Br	-0.2	i	90*	-2	-35
O=C(NNC(=O)c1ccc([N+](=O)[O-])o1)c1ccccc1	0.43	i	98*	-4	-35
